WRN helicase inh: qHTS for Inhibitors of WRN Helicase. actives 0.46% (n = 360,000). WRN helicase unwinding, fluorescent forked duplex, kinetic. Bifunctional 3'-5' exonuclease/ATP-dependent helicase WRN (Homo sapiens), Q14191. AID 651768, 2012. Potency, µM (titrated, usually from 114 µM), for the others: at the highest dose activity change, negative = inhibition, usual class: inhibitors; also: potency is read from the fitted curve at half-maximal effect; % is scaled to controls: 0 for no effect and ±100 for the full control effect; nearly all actives have a fitted effect of over 55% in size
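WRN at 20 nM final preincubated with compound 15 min at room temperature; reaction started with 100 nM fluorophore/quencher forked duplex oligonucleotide and 2 mM ATP final. Unwinding followed kinetically by red fluorescence (ex 525, em 598 nm).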
Pol beta inh: qHTS Assay for Inhibitors of DNA Polymerase Beta; P06746; Pol beta primer extension/strand displacement, fluorescence kinetic; Potency, µM (highest dose often 114 µM), for inactives: top-dose activity change, negative = inhibition, usual class: inhibitors; actives 1.3% (n = 340,000); also: potency is read from the fitted curve at half-maximal effect; % is scaled to controls: 0 for no effect and ±100 for the full control effect
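Preincubation: enzyme (10 nM) with compound, 15 min, RT. Reaction: substrate added to 50 nM final. Reads: 0 and 10 min. Analysis: normalized, Hill fit.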
Pol eta inh-1: qHTS for Inhibitors of Polymerase Eta; DNA polymerase eta (Homo sapiens), Q9Y253; recombinant Pol eta, fluorescent DNA replication assay; Potency, µM (top dose mostly 114 µM), for inactives: top-dose activity change, negative = inhibition, most hits filed as inhibitors; actives 1.2% (n = 390,000); AID 588591, 2011; also: potency is read from the fitted curve at half-maximal effect; % is scaled to controls: 0 for no effect and ±100 for the full control effect
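Pol eta at 10 nM preincubated with compounds 15 min at room temperature; reaction started with fluorescent substrate (50 nM final) and read kinetically at 0 and 10 min.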
FEN1 inhibitor: qHTS Assay for the Inhibitors of Human Flap endonuclease 1 (FEN1). actives 0.35% (n = 390,000). Potency, µM (doses to about 114 µM), inactives show at the top dose activity change, negative = inhibition, hits mostly inhibitors. P39748. Recombinant FEN1 flap cleavage, fluorescence, 15 min; also: potency is read from the fitted curve at half-maximal effect; % is scaled to controls: 0 for no effect and ±100 for the full control effect; nearly all actives have a fitted effect of over 65% in size
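FEN1 at 10 nM preincubated with compounds 15 min at room temperature, then flap DNA substrate added at 50 nM final. Signal read at 0 and 15 min; concentration-response fitted with four-parameter Hill equation.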
POLI inh: qHTS for Inhibitors of Polymerase Iota; AID 588590, 2011; Pol iota fluorescent replication assay, 10 min; Potency, µM (doses to about 115 µM), for the others: at the top dose activity, negative = inhibition, hits mostly inhibitors; DNA polymerase iota (Homo sapiens), Q9UNA4; actives 1% (n = 390,000); also: potency is read from the fitted curve at half-maximal effect
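Fluorescent replication assay read twice, at 0 min and 10 min after adding 50 nM (final) substrate. Enzyme (10 nM) and compounds were first incubated 15 min at room temperature; enzyme-free buffer wells were negative controls.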
Pol kappa inh-1: qHTS for Inhibitors of Polymerase Kappa; DNA polymerase kappa (Homo sapiens), Q9UBT6; purified Pol kappa, fluorescent DNA synthesis assay, 10 min; Potency, µM (series often up to 107 µM), for inactives: top-dose activity, negative = inhibition, actives largely listed as inhibitors; actives 0.53% (n = 400,000); AID 588579, 2011; also: potency is read from the fitted curve at half-maximal effect; % is scaled to controls: 0 for no effect and ±100 for the full control effect
Target sequence (Q9UBT6 whole entry, looked up): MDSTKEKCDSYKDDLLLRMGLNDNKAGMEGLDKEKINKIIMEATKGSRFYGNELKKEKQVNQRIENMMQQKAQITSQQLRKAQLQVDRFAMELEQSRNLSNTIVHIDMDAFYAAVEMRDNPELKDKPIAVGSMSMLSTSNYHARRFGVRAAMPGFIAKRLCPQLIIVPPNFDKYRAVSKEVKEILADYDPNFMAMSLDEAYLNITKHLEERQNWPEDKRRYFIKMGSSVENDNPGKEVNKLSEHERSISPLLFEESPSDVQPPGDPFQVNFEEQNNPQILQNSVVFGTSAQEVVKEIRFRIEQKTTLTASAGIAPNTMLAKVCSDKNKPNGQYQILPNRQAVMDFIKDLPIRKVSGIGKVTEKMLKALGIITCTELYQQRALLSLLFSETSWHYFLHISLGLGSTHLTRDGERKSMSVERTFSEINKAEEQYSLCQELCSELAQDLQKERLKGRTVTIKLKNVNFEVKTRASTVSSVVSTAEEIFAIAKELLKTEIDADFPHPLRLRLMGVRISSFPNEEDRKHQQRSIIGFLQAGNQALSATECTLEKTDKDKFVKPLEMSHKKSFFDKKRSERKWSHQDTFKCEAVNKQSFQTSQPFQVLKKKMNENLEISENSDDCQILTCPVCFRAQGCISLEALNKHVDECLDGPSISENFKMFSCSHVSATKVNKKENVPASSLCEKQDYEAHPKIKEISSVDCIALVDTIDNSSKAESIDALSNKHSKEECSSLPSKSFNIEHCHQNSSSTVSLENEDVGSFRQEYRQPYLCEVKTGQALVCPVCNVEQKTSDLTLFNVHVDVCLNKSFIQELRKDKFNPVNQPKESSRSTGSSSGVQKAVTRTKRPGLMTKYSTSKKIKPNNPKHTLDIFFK
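Inhibition of 10 nM Pol kappa is measured by a fluorescent read-out at 0 and 10 min following addition of 50 nM substrate (final), with a 15-min room-temperature compound preincubation.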
GALK inh confirm: Confirmation Assay for Inhibitors of Human Galactokinase (GALK); purified GALK, Kinase-Glo ATP depletion luminescence; actives 70% (n = 150); Potency, µM (doses to about 115 µM), inactives show top-dose activity, negative = inhibition, usual class: inhibitors; shares compounds with Pol eta inh-1; AID 2015, 2009
Redox cycling: Confirmatory Assay for Inhibitors of Human Galactokinase (GALK): Phenol-HRP redox assay counterscreen. shares compounds with Pol eta inh-1. actives 40% (n = 150). Potency, µM (top dose mostly 115 µM), for inactives: at the highest dose activity change, negative = H2O2 signal, hits mostly inhibitors. Phenol red-HRP H2O2 redox cycling, absorbance 600 nm. AID 2035, 2009
HEK293 viability: Secondary Assay for Inhibitors of Human Galactokinase (GALK): HEK-293 Cell Viability Assay; shares compounds with Pol eta inh-1; actives 10% (n = 170); Potency, µM (series often up to 46.1 µM), for the others: at the highest dose activity change, negative = cytotoxicity, usual class: inhibitors; HEK-293 viability, ATP luminescence (CellTiter-Glo), 24/48 h; AID 2547, 2010; also: potency is read from the fitted curve at half-maximal effect; % is scaled to controls: 0 for no effect and ±100 for the full control effect
Pol kappa inh-2: qHTS for Inhibitors of Polymerase Kappa: Confirmatory Assay for Cherry-picked Compounds. shares compounds with Pol eta inh-1. purified Pol-kappa, fluorescent strand-displacement substrate. Potency, µM, most hits filed as inhibitors. actives 76% (n = 920). AID 720501, 2013; also: potency is read from the fitted curve at half-maximal effect
Pol eta inh-2: qHTS for Inhibitors of Polymerase Eta: Confirmatory Assay for Cherry-picked Compounds; shares compounds with Pol eta inh-1; Pol eta primer extension, TAMRA/BHQ fluorescence, 10 min; Potency, µM, actives largely listed as inhibitors; actives 64% (n = 2,600); also: potency is read from the fitted curve at half-maximal effect
An asterisk follows results filed as active; ? = inconclusive; . = no result given; [ ] = another dose, or the depositor's remark. In the library only some 2.4% were active in any assay of this set; here they are far more common. Calls follow the shape of the dose curve; as a rule, active = well fitted curve in the direction sought with a large enough effect; inconclusive = small, poorly fitted or top-dose-only effect, or another doubt; inactive = no such curve, though single readings can be large; an effect the other way counts as inactive or inconclusive.

SMILES	WRN helicase inh	Pol beta inh	Pol eta inh-1	FEN1 inhibitor	POLI inh	Pol kappa inh-1	Pol kappa inh-2	Pol eta inh-2	others
O=C(O)CN1C(=O)/C(=C/c2ccc(-c3cccc(Cl)c3)o2)SC1=S	.	.	.	.	.	.	34*	?
N#C/C(=C\c1ccc(C(=O)O)cc1)c1nc2sc3c(c2c(=O)[nH]1)CCCC3	?	50µM*	20µM*	?	?	?	.	30*
CCOc1cccc(C(=O)N/N=C/c2ccoc2)c1	-8%	?	-16%	19%	-5%	-15%	.	.
COc1cc(/C=C2\C(=O)ON=C2c2ccccc2)cc(Br)c1O	?	2%	45µM*	?	?	2%	.	.	GALK inh confirm=38µM*;Redox cycling=-2%;HEK293 viability=-17%
CCCc1ccc(OC(=O)c2cccs2)cc1	-2%	4%	2%	0%	?	-8%	.	.
CC1=CC2(O)OCCN(CCO)C2=CC1=O (stereo not drawn)	-8%[11.6 µM]	25µM*	?	-8%	?	?	.	?
C=CCOc1cccc(C2C(C(=O)c3ccco3)=C(O)C(=O)N2Cc2ccco2)c1 (stereo not drawn)	-16%	3%	?	-11%	?	-13%	.	?
S=C1Cc2ccccc2N1	6%	1%	25µM*	?	10µM*	-23%	.	.	GALK inh confirm=27µM*;Redox cycling=7.5µM*;HEK293 viability=0%
Cc1ccc(C)c(Cn2nnc3c(=O)[nH]c(C(=O)NCc4ccco4)nc32)c1	?	4%	32µM*	-16%	22µM*	89µM*	.	76*
COc1cc2c(cc1[N+](=O)[O-])-c1ccc([N+](=O)[O-])cc1C2=NNC(N)=S	-26%	.	10µM*	.	.	.	67*	.
O=C1CC(c2ccc(O)c(O)c2)Oc2cc(O)cc(O)c21 (stereo not drawn)	?	?	22µM*	?	50µM*	16µM*	.	76*
Cc1ccc(C2C=C(c3ccccc3)Nc3nc(NS(=O)(=O)c4ccc(C)cc4)nn32)cc1 (stereo not drawn)	.	2%	?	12%	6%	-7%[60.1 µM]	?	.
Cc1cc(Cl)ccc1Oc1ccc(C(N)=O)cc1[N+](=O)[O-]	4%	?	-17%	2%	14%	-12%	.	.
Cc1ccc(C(=O)Nc2nc(-c3ccco3)c(-c3ccco3)s2)o1	?	.	14µM*	?	?	-31%	15*	60*
CCc1nnc2c(Nc3cccc(F)c3)nc3ccc(C(=O)c4ccccc4)cc3n12	.	22%	0%	-3%	-15%	-1%	.	.
COc1ccc(OCCCC(=O)OCC(=O)Nc2ncc(Cl)cc2Cl)cc1	?	.	40µM*	-16%	?	-31%	?	85*
Cn1c(-n2cccc2)c(-c2c(-c3ccccc3)[nH]c3c2c(=O)[nH]c(=O)n3C)c(=O)[nH]c1=O	.	16µM*	79µM*	1%	79µM*	?	?	.
COC(=O)c1ccccc1NC(=O)c1c(C)oc2ncn(C)c(=O)c12	.	36%	-11%	-9%	30%	-7%	.	.
Cc1oc2ncn(CC(C)C)c(=O)c2c1C(=O)NCc1cccc(Cl)c1	.	0%	-21%	-17%	23%	2%	.	.
CC(=O)c1ccc([N+](C)(C)C)cc1	.	.	.	1%	18%	-21%	.	.
Cc1sc(NC(=O)Cc2ccc3c(c2)OCO3)nc1-c1ccc2c(c1)CCN2C(=O)c1cccc(F)c1	4%	3%	0%	-6%	19%	-3%	.	.
O=S(=O)(c1ccc2c(Cl)cccc2c1)N1CCN(c2nc(-c3cccs3)nc3ccccc23)CC1	.	.	.	-8%	-5%	5%	.	.
N#Cc1c(-c2ccccc2)nc(SCC(=O)Nc2ccc(OC(F)(F)Cl)cc2)[nH]c1=O	0%[11.6 µM]	22µM*	?	-24%	12%	5%	?	.
Cc1ccc(C(=O)Nc2ccc3c4c(cccc24)CC3)cc1[N+](=O)[O-]	-15%	-15%	-13%	5%	0%	-11%	.	.
COc1ccc(C(=O)CSc2nnc(-c3ccco3)n2C)cc1	4%	25%	-1%	-6%	7%	-6%	.	.
Cc1cc(C(F)(F)F)nc(SCc2ccc(C(=O)O)o2)n1	-10%[11.6 µM]	40µM*	8.9µM*	-3%	22µM*	-32%	.	?
O=C1CSc2ccc(S(=O)(=O)NCc3ccccc3Cl)cc2N1	-6%	15%	?	0%	25%	-17%	.	.
CC(=O)C1=C(C)OC2(O)c3ccccc3C(=O)C12O (stereo not drawn)	37%	9%	79µM*	0%	1µM*	-10%	.	?

Screens deposited in PubChem BioAssay by National Center for Advancing Translational Sciences (NCATS).
